High-throughput results: PubChem BioAssay, Broad Institute
The entries come from a sample that favours hits as a whole.
IDE exosite inh – exo-site inhibitors of human insulin-degrading enzyme | P14735 | purified IDE, FL-6b probe fluorescence polarization; active compounds read low | z-score at 20 µM | 6.3% of 17,000 active | AID 1259349;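 active = z-score of -3 or lower, meaning strong loss of probe binding signal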;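 also: His-tagged human IDE residues 42-1019 made in E. coli with 30 nM FL-6b probe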
Target sequence (P14735 42-1019 limits assumed): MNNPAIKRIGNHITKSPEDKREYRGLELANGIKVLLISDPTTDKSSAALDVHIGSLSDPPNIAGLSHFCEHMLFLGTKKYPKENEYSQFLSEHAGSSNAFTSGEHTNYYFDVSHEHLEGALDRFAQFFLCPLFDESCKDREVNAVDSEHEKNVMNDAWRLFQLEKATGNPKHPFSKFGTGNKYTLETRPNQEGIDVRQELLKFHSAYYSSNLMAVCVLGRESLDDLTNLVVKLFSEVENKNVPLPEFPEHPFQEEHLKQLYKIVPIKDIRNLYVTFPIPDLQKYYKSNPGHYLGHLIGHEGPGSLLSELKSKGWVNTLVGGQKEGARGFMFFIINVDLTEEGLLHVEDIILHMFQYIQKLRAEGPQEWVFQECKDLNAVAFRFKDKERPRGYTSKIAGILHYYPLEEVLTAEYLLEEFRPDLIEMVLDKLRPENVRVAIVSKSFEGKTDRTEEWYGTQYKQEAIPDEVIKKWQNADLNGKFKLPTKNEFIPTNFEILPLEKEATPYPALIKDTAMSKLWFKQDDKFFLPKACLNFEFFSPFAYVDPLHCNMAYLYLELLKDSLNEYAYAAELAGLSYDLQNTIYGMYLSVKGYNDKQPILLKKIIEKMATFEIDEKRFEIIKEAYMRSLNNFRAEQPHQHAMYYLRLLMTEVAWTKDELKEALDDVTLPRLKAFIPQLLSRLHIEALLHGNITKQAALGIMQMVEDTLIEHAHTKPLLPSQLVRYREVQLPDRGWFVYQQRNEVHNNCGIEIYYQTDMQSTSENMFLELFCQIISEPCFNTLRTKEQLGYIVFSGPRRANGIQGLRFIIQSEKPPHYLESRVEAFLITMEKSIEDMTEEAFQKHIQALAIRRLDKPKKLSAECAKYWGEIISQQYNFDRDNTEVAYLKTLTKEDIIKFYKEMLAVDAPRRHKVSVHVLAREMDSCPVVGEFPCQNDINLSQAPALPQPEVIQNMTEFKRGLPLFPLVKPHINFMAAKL
The depositor's hits bear a star; ! = not confirmed by another sample.

SMILES	IDE exosite inh
CC(C)NC(=O)N1[C@H](C#N)[C@H](c2ccc(C#CC3CCCCC3)cc2)[C@@H]1CO	2.66
C[C@H](CO)N1C[C@H](C)[C@@H](CN(C)C(=O)Nc2ccc(-c3ccccc3)cc2)OCc2ccccc2-c2ccccc2C1=O	0.11
O=C1CN(S(=O)(=O)Cc2ccccc2)C[C@@H]2[C@@H](c3ccc(C#Cc4ccccc4)cc3)[C@H](CO)N12	-0.81
COc1cccc(C(=O)Nc2ccc3c(c2)C(=O)N(C)[C@H]2CC[C@@H](CC(=O)N[C@H](C)c4ccccc4)O[C@@H]2CO3)c1	-3.58*
O=C(Nc1ccc2c(c1)OCO2)N1[C@@H]2CNC[C@H]1C2c1ccc(/C=C/c2ccccc2)cc1 (stereo not given in full)	-1.49
Cc1cccc(-c2ccc([C@H]3[C@H]4CN(C(=O)NC(C)C)CCCCN4[C@H]3CO)cc2)c1	-14.4*
O=C(Nc1ccc(F)cc1)N1CCCCN2[C@H](C1)[C@H](c1ccc(-c3ccncc3)cc1)[C@@H]2CO	4.91
O=C(CC1CC1)N1CC(=O)N2[C@H](CO)[C@H](c3ccc(C#Cc4ccc(F)cc4)cc3)[C@H]2C1	0.742
C[C@@H](NC(=O)C[C@@H]1C[C@@H]2c3cc(NS(=O)(=O)c4ccc(F)cc4)ccc3O[C@@H]2[C@H](CO)O1)c1ccccc1	0
CCCNC(=O)N1[C@H](CO)[C@H](c2ccc(/C=C/c3ccccc3)cc2)[C@@H]1C#N	3.48
O=C(c1ccc(F)cc1)N1CC(=O)N2[C@H](CO)[C@@H](c3ccc(C4=CCCC4)cc3)[C@@H]2C1	5.51
O=C(C[C@H]1CC[C@@H]2[C@H](COC[C@H](O)CN2C(=O)c2ccccc2F)O1)NCc1ccc(F)cc1	-1.4
N#C[C@@H]1[C@@H](c2ccc(C3=CCCCC3)cc2)[C@@H](CO)N1C(=O)c1ccccn1	2.8
O=C(Nc1cc(F)ccc1F)N1CC(=O)N2[C@H](C1)[C@@H](c1ccc(C#CC3CCCCC3)cc1)[C@@H]2CO	2.47
O=C1CN(Cc2ccccc2)C[C@H]2[C@@H](c3ccc(-c4ccccc4)cc3)[C@H](CO)N12	-0.743
Cc1ccc(-c2ccc([C@@H]3[C@H]4CN(C(=O)Cc5ccccn5)CC(=O)N4[C@H]3CO)cc2)cc1	-0.799
C[C@@H]1CCCCO[C@H](CN(C)Cc2ccc(C(F)(F)F)cc2)[C@@H](C)CN([C@@H](C)CO)C(=O)c2cc(NC(=O)Nc3cccc4ccccc34)ccc2O1	-0.16
COCC(=O)N1CCCCN2[C@@H](CO)[C@H](c3ccc(C#Cc4ccccc4)cc3)[C@@H]2C1	-11.3*
OC[C@@H]1[C@H](c2ccc(-c3cccnc3)cc2)[C@@H]2CN(CC3CC3)CCCCN12	1.07
CN1C(=O)c2cc(NC(=O)Nc3ccc(Cl)cc3)ccc2OC[C@H]2O[C@@H](CC(=O)NCCN3CCCCC3)CC[C@@H]21	-4.65*
CCCC#Cc1ccc([C@@H]2[C@H](CO)N3CCCCN(C(=O)NC4CCCC4)C[C@@H]23)cc1	-5.16*
CCN(C[C@H]1N[C@H](CO)[C@H]1c1ccc(-c2cccc(C#N)c2)cc1)C(C)=O	5.73
OC[C@H]1[C@@H](c2ccc(C#Cc3ccccc3)cc2)[C@@H]2CN(Cc3cncnc3)CCCCN12	-16.2*
C[C@@H]1CN([C@H](C)CO)S(=O)(=O)c2ccc(-c3ccc(F)cc3)cc2O[C@H]1CN(C)Cc1ccccc1C(=O)O	-1.54
CCC(=O)N1[C@@H](CO)[C@H](c2ccccc2)[C@@H]1CN(C(C)C)S(C)(=O)=O	2.73
SMILES	IDE exosite inh
O=C(c1cnccn1)N1CC(=O)N2[C@@H](CO)[C@H](c3ccc(/C=C/c4ccccc4)cc3)[C@@H]2C1	-6.47*
COc1ccccc1C#Cc1ccc([C@@H]2[C@@H](C#N)N(C(=O)C3CCCCC3)[C@H]2CO)cc1	-7.99*
COCC#Cc1ccc([C@@H]2[C@H]3CN(C(=O)NC4CCCC4)CCCCN3[C@H]2CO)cc1	1.32
COc1ccc(-c2ccc([C@@H]3[C@@H](CO)N4C(=O)CN(C(=O)c5cccnc5)C[C@H]34)cc2)cc1	0.582
COc1ccc(-c2ccc([C@H]3[C@H]4CN(C(=O)C5CC5)CC(=O)N4[C@H]3CO)cc2)cc1	-0.253
C[C@H](CO)N1C[C@H](C)[C@H](CN(C)C(=O)[C@@H](Cc2ccccc2)N(C)C)OCc2ccccc2-c2c(n(C)c3ccccc23)C1=O	-0.214
OC[C@H]1[C@H](c2ccc(C#Cc3ccccc3F)cc2)[C@@H]2CN(Cc3cncnc3)CCCCN12	-2.3
C/C=C/c1ccc([C@@H]2[C@H](CO)N[C@H]2CNC(=O)c2ccccc2F)cc1	-0.0924
Cc1noc(C)c1S(=O)(=O)Nc1ccc2c(c1)CC(=O)N([C@H](C)CO)C[C@@H](C)[C@H](CN(C)Cc1ccc(Oc3ccccc3)cc1)O2	-1.15
O=C(c1ccc(F)cc1)N1CCCCN2[C@H](CO)[C@@H](c3ccc(-c4ccccc4)cc3)[C@@H]2C1	1.84
COc1cccc(-c2ccc(C3[C@@H]4CN(C(=O)C5CCOCC5)C[C@H]3N4)cc2)c1 (stereo not given in full)	-7.13*!
O=C1CN(Cc2ccc(F)cc2)C[C@H]2[C@H](c3ccc(-c4ccccc4F)cc3)[C@@H](CO)N12	-1.24
COc1ccccc1NC(=O)N1CCCCN2[C@H](CO)[C@@H](c3ccc(-c4cccc(C#N)c4)cc3)[C@@H]2C1	-0.605
Cc1cccc(S(=O)(=O)N2C[C@@H]3N[C@H](C2)C3c2ccc(-c3cccc(C(=O)N(C)C)c3)cc2)c1 (stereo not given in full)	3.34
CN(C)C(=O)C[C@H]1CC[C@@H]2[C@H](COC[C@H](O)CN2C(=O)c2ccncc2)O1	1.32
COc1ccc(-c2ccc([C@@H]3[C@@H](CO)N4C(=O)CN(C(=O)C5CC5)C[C@@H]34)cc2)cc1	-2.52
C[C@@H]1CCCCO[C@H](CN(C)Cc2ccc(Cl)c(Cl)c2)[C@@H](C)CN([C@H](C)CO)C(=O)c2cc(NC(=O)CCCCCC(=O)Nc3ccccc3N)ccc2O1	-0.936
O=C(C1CCC1)N1CC(=O)N2[C@H](CO)[C@H](c3ccc(-c4ccccc4F)cc3)[C@H]2C1	-10.5*
CC(C)[C@@H]1C(=O)N[C@@H](c2cccc(Cl)c2)CC=CC[C@@H](C)Oc2ccccc2C(=O)N1C (mixture of isomers)	0.89
CCS(=O)(=O)N1CCCCN2[C@H](CO)[C@@H](c3ccc(-c4cccc(C#N)c4)cc3)[C@H]2C1	0.0581
COc1ccccc1-c1ccc(C2[C@H]3CNC[C@@H]2N3C(=O)Nc2ccccc2Cl)cc1 (stereo not given in full)	-3.24*
COc1cccc(-c2ccc([C@@H]3[C@H](CO)N4C(=O)CN(C(=O)c5cccnc5)C[C@@H]34)cc2)c1	-1.57
Cc1ccc(-c2ccc([C@@H]3[C@@H](CO)N4C(=O)CN(C(=O)Cc5ccccn5)C[C@H]34)cc2)cc1	-1.17
CC(=O)N1[C@@H](CO)[C@@H]2c3ccccc3N(C(=O)c3ccc(F)cc3)C[C@@H]21	0.754
C[C@H]1CN([C@@H](C)CO)C(=O)c2cc(Br)cnc2O[C@H]1CN(C)Cc1ccc(Oc2ccccc2)cc1	-3.47*
SMILES	IDE exosite inh
Cc1noc(C)c1S(=O)(=O)Nc1ccc2c(c1)CC(=O)N([C@@H](C)CO)C[C@@H](C)[C@@H](CN(C)Cc1ccc(Oc3ccccc3)cc1)O2	0.553
CN1CCCCN2[C@H](CO)[C@H](c3ccc(C#Cc4ccccc4F)cc3)[C@H]2C1	-4.48*
CN(C)CC#Cc1ccc([C@H]2[C@@H](CO)N3C(=O)CN(C(=O)c4ccccc4)C[C@@H]23)cc1	2.62
COCC(=O)Nc1ccc2c(c1)C(=O)N(C)[C@H]1CC[C@@H](CC(=O)N3CCc4ccccc4C3)O[C@@H]1CO2	-0.354
Cc1cccc(-c2ccc([C@@H]3[C@H]4CN(Cc5cncnc5)CCCCN4[C@H]3CO)cc2)c1	-4.66*
N#Cc1cccc(-c2ccc([C@H]3[C@H]4CN(Cc5ccccc5F)CCCCN4[C@H]3CO)cc2)c1	-0.182
